# PubChem BioAssay (NCI)
# The panel holds about 83,000 compounds, 20% with a hit somewhere; the sample as a whole holds those more often.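 Single-concentration screen, 48 h exposure, 96-well plates. Endpoint: percent growth. Below 10 = active.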 Values without a mark were called inactive. The source made the active and inactive calls.
# Experiments:
# Test in all cases: NCI-60 one-dose screen, 48 h (100 = growth as untreated, 0 = no growth, -100 = all killed)
# Conditions in all cases: 10 µM
# HCT-15 colon = tested on: HCT-15 colon
# HT29 colon = tested on: HT29 colon
# SNB-75 CNS = tested on: SNB-75 CNS
# SNB-19 CNS = tested on: SNB-19 CNS
# U251 CNS = tested on: U251 CNS
# PC-3 prostate = tested on: PC-3 prostate
# SK-MEL-5 melanoma = tested on: SK-MEL-5 melanoma
# UACC-62 melanoma = tested on: UACC-62 melanoma
# LOX IMVI melanoma = tested on: LOX IMVI melanoma
# SK-MEL-28 melanoma = tested on: SK-MEL-28 melanoma
# SK-MEL-2 melanoma = tested on: SK-MEL-2 melanoma
# EKVX NSCLC = tested on: EKVX NSCLC
# SN12C renal = tested on: SN12C renal
# UO-31 renal = tested on: UO-31 renal
# TK-10 renal = tested on: TK-10 renal
# ACHN renal = tested on: ACHN renal
# CAKI-1 renal = tested on: CAKI-1 renal
# A498 renal = tested on: A498 renal
# CCRF-CEM leukemia = tested on: CCRF-CEM leukemia
# MOLT-4 leukemia = tested on: MOLT-4 leukemia
Compound,growth (HCT-15 colon),growth (HT29 colon),growth (SNB-75 CNS),growth (SNB-19 CNS),growth (U251 CNS),growth (PC-3 prostate),growth (SK-MEL-5 melanoma),growth (UACC-62 melanoma),growth (LOX IMVI melanoma),growth (SK-MEL-28 melanoma),growth (SK-MEL-2 melanoma),growth (EKVX NSCLC),growth (SN12C renal),growth (UO-31 renal),growth (TK-10 renal),growth (ACHN renal),growth (CAKI-1 renal),growth (A498 renal),growth (CCRF-CEM leukemia),growth (MOLT-4 leukemia)
O=C(Nc1nc2ccc([N+](=O)[O-])cc2s1)Nc1ccccc1I,1.19% (active),1.95% (active),-1.46% (active),10.5%,2.73% (active),9.44% (active),-78.5% (active),3.63% (active),9.2% (active),15.8%,-21.6% (active),-8.48% (active),1.18% (active),0.855% (active),10.8%,-0.408% (active),-19.5% (active),-8.67% (active),3.88% (active),1.39% (active)
CCOC(=O)CNC(=O)CN(Cc1ccccc1)C(=O)[C@@]1(C)CCC[C@]2(C)[C@H]3C[C@H]4C(C(C)C)=C[C@]3(CC[C@H]21)[C@@H]1C(=O)OC(=O)[C@@H]14,18%,42%,81.7%,67.7%,44.4%,39.2%,83.5%,64.4%,24%,82.5%,82.3%,67.6%,69%,65.5%,90.3%,57%,88.3%,110%,15.6%,27.8%
O=C(Nc1ccncc1)c1ccc(-n2c(=O)[nH]c3ccccc3c2=O)cc1,97.9%,105%,107%,91.1%,99.7%,92.4%,90.8%,76.9%,83.9%,104%,91.9%,94.2%,90.5%,87.3%,103%,96.2%,87.3%,114%,-31.5% (active),
O=S(=O)(Nc1ncccn1)c1ccc(-n2c(-c3ccccc3)nc(-c3ccccc3)c2-c2ccccc2)cc1,80.7%,105%,77.2%,82.3%,81.5%,67.8%,76.1%,83.7%,85.7%,105%,106%,76.9%,92.4%,62.2%,94.6%,97.3%,84.2%,81.9%,75.7%,92.1%
O=C(CSc1nnc(-c2c[nH]c3ccccc23)n1-c1ccccc1)Nc1ccc(C(=O)/C=C/c2ccccc2Cl)cc1,67%,91.6%,80.3%,84.8%,65.7%,61.2%,89.8%,72.1%,56.6%,96.3%,93.5%,67.2%,84.5%,51.6%,103%,74.5%,74%,101%,88.2%,55.6%
C/C(=N\N=C\c1ccc(N(C)C)cc1)c1ccc2c(c1)Nc1ccccc1S2,22%,52.5%,69.6%,63.1%,29.4%,54%,36.1%,70.7%,55%,85.7%,84.6%,47.1%,49.8%,57.4%,70.6%,50.8%,56.5%,86.4%,59.5%,34.3%
O=C(c1ccc(Cl)cc1)C1[C@H](c2ccccc2Br)[C@@H](c2ccccc2)NC12C(=O)Nc1ccccc12 (some centres undefined),12%,-16% (active),33.1%,31.6%,21.5%,17.3%,-15.9% (active),7.38% (active),-69.1% (active),44.8%,2.05% (active),14%,-54.2% (active),13.1%,55.7%,11.1%,14.8%,55.5%,7.61% (active),2.61% (active)
COc1ccc2cc([C@H](C)C(=O)NCc3ccccc3)ccc2c1,29.1%,5.25% (active),6.97% (active),31.7%,25%,49.5%,18.7%,22.1%,43%,64.4%,31%,42.5%,33.5%,46.3%,65.7%,54.9%,34.7%,63.1%,31%,47%
COc1cccc2nc(Nc3cccc(NC(=O)c4ccc(CN5CCCN(C)CC5)c(C(F)(F)F)c4)c3)ccc12,-100% (active),-72% (active),-84.5% (active),-99.3% (active),-55.6% (active),-69.8% (active),-96.9% (active),-74.1% (active),-98.8% (active),-100% (active),-87.4% (active),-98.9% (active),-79.9% (active),-97.2% (active),-89.4% (active),-100% (active),-100% (active),-91% (active),-54.3% (active),-42.8% (active)
Cc1noc2c(Cc3ccc([N+](=O)[O-])cc3)nn(CC(=O)N/N=C/c3ccc(Cl)cc3)c(=O)c12,80.5%,62.3%,44.9%,42.2%,12.7%,59.5%,88.4%,65.3%,40.7%,69.9%,90.5%,79.8%,54%,40.8%,71.9%,19.4%,52.3%,80.1%,95.6%,97.8%
COc1cc(/C=C/C(=O)c2ccc(F)cc2)ccc1Oc1nc(Nc2ccc(F)cc2)nc(N(C)C)n1,37.2%,60.4%,72.5%,68.6%,9.68% (active),63.9%,40%,51%,-56.3% (active),62%,61%,50.1%,60.1%,47.1%,99.4%,50.9%,58%,86.5%,15.2%,1.46% (active)
COc1ccc2nc(Nc3cccc(NC(=O)c4ccc(CN5CCN(C)CC5)c(C(F)(F)F)c4)c3)ccc2c1,-83.4% (active),-73.9% (active),-39.5% (active),-96.8% (active),-77.5% (active),-8.06% (active),-100% (active),-93% (active),-100% (active),-96.9% (active),-98.3% (active),-98% (active),-92.6% (active),-48.2% (active),-44.4% (active),-94.8% (active),-33.7% (active),-42.3% (active),-10.5% (active),-44.6% (active)
O=c1oc2ccc(-c3ccc(F)cc3F)cc2c(=O)n1-c1ccc(F)cc1,5.32% (active),59.6%,-14% (active),13.3%,18%,0.638% (active),-77.9% (active),-50.2% (active),1.46% (active),-0.667% (active),-61.5% (active),4.34% (active),-13.3% (active),-3.9% (active),20.5%,-12.7% (active),-24.1% (active),-17.2% (active),1.33% (active),-32.1% (active)
COc1cc(NC(=O)c2cc(-c3ccc(F)cc3F)ccc2O)cc(OC)c1OC,41.1%,110%,40.9%,31.1%,32.6%,21.9%,-15.7% (active),0.606% (active),55.3%,25%,-5.57% (active),50%,18.6%,9.27% (active),33%,55.9%,30.6%,-1.46% (active),25.6%,10.6%
O=C(CSc1nnc(-c2c[nH]c3ccccc23)n1-c1ccccc1)Nc1ccc(C(=O)/C=C/c2cccc([N+](=O)[O-])c2)cc1,84.1%,101%,99.8%,86.5%,92.5%,87%,91.3%,76.5%,75.6%,102%,101%,83.9%,104%,42.9%,115%,74.3%,83.7%,95.7%,96.1%,78%
